Source: PubChem BioAssay AID1347426 (Functional Genomics Laboratory (NCATS/FGL), 2020)
The campaign covered roughly 31,000 sequences. About 1,400 (4.5%) were called active.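 How the source made its calls: active means median seed-adjusted z-score above 1 or below -1; inactive means the rest.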 The entries come from a sample that favours actives as a whole.

Test: Novel Modifiers of Survival Motor Neuron (SMN) Protein: Gene Identification via Genome-wide siRNA Screen;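 further: luminescence tracks full-length SMN protein made from the SMN2 reporter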
Conditions: HEK293T SMN2-luciferase reporter, siRNA knockdown, 72 h; actives lie on both sides
Procedure, shortened: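 siRNA screen, 10418 genes ×3 siRNAs; 1 pmol/well, lipid reverse transfection into HEK293T SMN2-luc reporter line. 72 h, 37 °C, 5% CO2; ONE-Glo readout. Data: neg-ctrl normalized, log10, MAD; hit = MAD >1.0 or < -1.0.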

Sequence	median seed-adjusted z-score
GGCUCGCUUUGAAAAGCUATT against LIN7A	-1.39 (active)
CCAAGAAACUAACACGCUATT against PFKFB2	0.311 (inactive)
GGUUUGAUGUAGGCCCAAUTT against MTFMT	-0.0119 (inactive)
CCUCAUAUGUGGGACAGAATT against USP3	-0.176 (inactive)
GUCUCUGACGGGUCCAUUATT against BMP1	-0.298 (inactive)
CCAAUUCUACAAAAGCAAATT against SRD5A3	-0.165 (inactive)
AGAAUGUGCGGCUUAUUGATT against CCDC88B	-0.153 (inactive)
GCACGUUUGAGUACGAAUATT against SFPQ	-1.15 (active)
GACUUGUGAUACAAGCGUATT against RAD23B	0.639 (inactive)
AGGAAGAAUUUAAUCCUGATT against CYP26A1	0.0569 (inactive)
CUGAUUCAAGAGAAGAUUATT against SMARCAL1	-0.145 (inactive)
CCAUGCUGGAGAUCAAGAATT against PRKAG3	-1.03 (active)
CAAUGUCCGUGAUCAUGAUTT against SARDH	-0.195 (inactive)
CCGUCAUGCACUUACCUUUTT against ADCY9	0.269 (inactive)
CCUCCAUGUCCAACCCAUATT against FOSL2	-0.372 (inactive)
GCACCUUGCAGGAUUGGAATT against PEAR1	0.071 (inactive)
AAGAUGCUCUCCCACCUAATT against POLD4	0.225 (inactive)
GCUCUAGGCUUCAAGGCAATT against CTSL3	1.07 (active)
CGAUAGUGAGUAUAUCAGUTT against ZMYND8	-0.065 (inactive)
GGGUGGGUUACAUAGCACATT against CLDN19	0 (inactive)
GCUACUCCCUGAUUCAGAATT against SLC2A7	-0.0337 (inactive)
GGGAAGCACUGGUCGAAGATT against DTD1	-1.58 (active)

Sequence	median seed-adjusted z-score
GGAGCGAGCUGGUGCAUAATT against SH3BP5	-0.707 (inactive)
GCCUUGUAAAAAUCAACUUTT against ZNF528	-0.0746 (inactive)
GAGUGUAACUGCAACCAGATT against NTNG2	0.403 (inactive)
CCGCCUUUCAAGAACGUAATT against IARS	-0.198 (inactive)
GCUGGUACCCUGGAGGAAATT against GNRH2	1.13 (active)
GCAAGGGUCUCGGAUUAUATT against TMPRSS12	0.0961 (inactive)
CCAUAACAUUCACAAGUGUTT against TRPS1	-0.125 (inactive)
GAAGAGCCGUAUGAUCGAATT against ZNF432	-0.124 (inactive)
CCGUAAACUUCAUAACAUUTT against DYRK1A	-1.3 (active)
GCAUCAACAGUAAUGAGAATT against KRT39	0.161 (inactive)
GAGAGUGCCUUACACCAAATT against HOXD13	0.116 (inactive)
CCAAUACACUAGCAGUUAATT against TCP1	-1.02 (active)
CACUCACUGUUCCUAUCAATT against STAMBPL1	0.13 (inactive)
CCAUGUAUCUGAGUGAUCATT against ERC2	0.172 (inactive)
GAAAAACGAUGUAAGCAAUTT against ADH1A	0.624 (inactive)
GGCUGUACAUCUGGACCAATT against NFKBIE	-0.452 (inactive)
CAUGGGACCUGAUUCAAGATT against FCER2	-1.75 (active)
CCUGUAGAUUUGUCAACUATT against RANBP2	1.53 (active)
GGACAAUGUUGGGAAUAGATT against GPATCH2	0.0828 (inactive)
CCACAUUUGUGACGCAAAATT against TPSAB1	0.197 (inactive)
GCCUGGUUAUAUAACCGGATT against EP300	-0.2 (inactive)
CUGUUGGUAUUGUCCACAATT against MAL	0.0733 (inactive)

Sequence	median seed-adjusted z-score
GGCCGUUACUGAUUGAGCUTT against CAPN7	0.125 (inactive)
AGCUCAACCAUAACGUGAATT against DIRAS2	-1.25 (active)
GCAGAGCGGAAGUAAGGAUTT against AFMID	-0.515 (inactive)
CGUGUAUUCUUUCACUAAUTT against MFSD1	-0.0833 (inactive)
GGAAAAAUCUAAGAAGCAATT against ZC3H11A	-0.137 (inactive)
GGACCCAAUCAACUCAAUATT against SS18	0.34 (inactive)
CAAGAACUCGGAUAAUGAUTT against IL2RG	-0.155 (inactive)
GAUGCUGGUUGGUUCGAUATT against MFSD4	-1.89 (active)
GGACGGAAAACAGUCUUAATT against OAS2	0.0758 (inactive)
CACUGAUUCUGAAGGCGAATT against RPS6KA1	0.194 (inactive)
GGAUCGAACCCAUGGAUCATT against ROCK2	-0.149 (inactive)
GAGGGUCUCUUCUUAAGUATT against CAD	2.37 (active)
GGAAGUAUUAGGGUACAAATT against SOS2	0.3 (inactive)
GAACAGGCGUGCCAAGUCUTT against MIXL1	-0.204 (inactive)
GCAUCCUUACAGCACUGCATT against XRCC3	0.332 (inactive)
CGGUGAACGGGUUGGAGAATT against PAX9	-1.16 (active)
CCUAUGACAUGUUUCCAGATT against MAP4K2	-0.439 (inactive)
CCUCGACCUGGUCACUUUATT against TRMU	0.0312 (inactive)
CAAUCAUGUCGAGAAAUAATT against TGIF2LX	-0.568 (inactive)
CAAACCUAACUAUACAUAATT against ZNF107	0.0761 (inactive)
GAGUGGGCGUGGAUAGAAATT against PSMC2	-1.96 (active)
CCGUGUCUUCAGGAACGAATT against CYB561	0 (inactive)

Sequence	median seed-adjusted z-score
CGAUGUCAGUAGGAACCUUTT against PSMC1	-2.23 (active)
AGCCUUUAAUCAUUUCUCATT against ZNF85	-1.01 (active)
GGACUUGGAUUAUGAACUATT against COL6A3	0.341 (inactive)
GACUCCCUGCUUUCAAUAATT against SALL2	0.504 (inactive)
AGAAAGCUUUGGGCAAAUATT against EEF1B2	0.388 (inactive)
CCAUUGUUCCAGACUUCUUTT against CMBL	0 (inactive)
AAAUUAGAGUGAACAAGAATT against NFIC	0.72 (inactive)
GGUUCUGCUUUAUUACCUUTT against HNRNPD	0.504 (inactive)
GAUAUGUAUUCAUACUAAUTT against SNX10	0.391 (inactive)
CGGAUUGUCUAUUGCAUCATT against CALCRL	0.28 (inactive)
GGCUGUACAUCGAUAGCUATT against PGM1	0.136 (inactive)
CGAUUACGCUUCAGAGAUATT against PTP4A2	-1.45 (active)
UGAAGUUGCUGGACGCGUATT against DAD1	-0.45 (inactive)
CCAACCACCAGAUCUAUGATT against LBX1	-0.36 (inactive)
CGACCAUCAUGGAAAACAUTT against ABCB8	-0.558 (inactive)
GACUACGACUGGUUCUUCATT against CSGLCA-T	0.146 (inactive)
CCAUCUCCUCUGAAACGUATT against RREB1	-0.414 (inactive)
CACCAGGACCAGUUAAAAATT against MVD	-0.561 (inactive)
UAAUCAAUCUGGAAUGUUUTT against BMP8B	0 (inactive)
AGGCAAAGACGGAACAACATT against TRIM69	0.214 (inactive)
GCAGUUGUCCAGUUACGAATT against RAD50	0.266 (inactive)
GCUUAGGUCUUGCUCUCAATT against YWHAE	1.38 (active)

Sequence	median seed-adjusted z-score
GCAGAAUUGGAGACGGAAATT against DNALI1	0.699 (inactive)
CCUUAAGAGGGAUGAUAAATT against SAFB	-0.954 (inactive)
CAACAUGCCCAUUCGCUUUTT against ADIPOQ	0.557 (inactive)
GCGUUGACAGUGAUGCGUATT against SLC4A3	-0.7 (inactive)
GCAAGACCACGCUCCUUUATT against ARL11	1 (active)
GGUUGUUGGUUGGACUGUUTT against GDE1	-0.256 (inactive)
CGAUGGUAUUGACUAAGUUTT against HSPA1L	-1.27 (active)
UCAUGCUCAUUGGGAAUAATT against RAB2B	0.882 (inactive)
GGAUUAUUCAUUAUUACAUTT against NDUFB6	-0.357 (inactive)
AAGUGUGCCUGAAUACUAUTT against KHDRBS2	-0.335 (inactive)
CACUUAUUCUGGUCCUUCATT against ELOVL3	0 (inactive)
CAGCUAUACAGGAAUUAUUTT against SLC25A16	0.0479 (inactive)
GCAAUAAGAGAGAUCAGUATT against PDSS1	-0.287 (inactive)
CGAAUAUACCAGGACGAAATT against SATB1	0 (inactive)
GGAAUCUCAUUUUAUCGUATT against SLC7A2	-0.245 (inactive)
CCACUAGCACAUUCCGCAATT against RBP2	0.0132 (inactive)
CCUACCAUCUUGUCCCUAATT against SLC7A6	-0.0877 (inactive)
AUAAAUUCCUGAUUGCUAATT against CXCL6	0.802 (inactive)
GGCUGAAAUUGUAACCCUATT against TPD52L3	0.552 (inactive)
